The source of these data is the supplement of paper PMC7366291.

What all share (settings): 25 µM; exposure: 24-48 hpf
Test [1] has as its system Danio rerio Tg(wt1b:EGFP) embryo, pronephros. Kind of test: glomerular separation, fold change vs DMSO control; higher = glomeruli further apart (abnormal). The gist of the method: (§1)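 Dechorionated Tg(wt1b:EGFP) zebrafish embryos were incubated at 28.5°C from 24 to 48 hpf with 25 μM compound in HEPES-buffered E3 containing 0.5% DMSO and 0.003% PTU. Distances and angles between 16 manually set points on maximum projections of dorsal pronephros images were measured in Fiji, with values over 2 SD from the feature mean excluded. Each feature is a fold change relative to the mean of same-day DMSO-treated embryos.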

The test system is the same in test [2]. The test can be described thus: glomerular width (mean of left and right), fold change vs DMSO control; higher = wider glomerulus. The gist of the method:
as §1

For test [3] the test system is unchanged. Kind of test: fraction of imaged embryos annotated as normal kidney; higher = less nephrotoxic; extreme values may be limits of the assay. The gist of the method: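 The value given is the share of embryos in each treatment scored as having a normal kidney. To obtain it, dechorionated Tg(wt1b:EGFP) zebrafish embryos were treated from 24 to 48 hpf at 28.5°C with 25 μM compound in 0.5% DMSO, in 5 mM HEPES-buffered E3 with 0.003% PTU. Pronephroi were imaged by widefield fluorescence (470 nm, 10 z-slices), and every embryo was annotated by hand from maximum projections.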

Test [4] shares this test system. Kind of test: pronephric angle neck segment to proximal convoluted tubule (mean of left and right), fold change vs DMSO control; higher = larger pronephric angle. The gist of the method:
as §1

Counter-ions that a name gives are not always drawn. ± gives the standard deviation or the standard deviation of the averaged measurements.

Turning to `Oc1ccc(OCc2ccccc2)cc1` [Monobenzone], the glomerular separation in test [1] was 2.85 ± 1.3. The molecule further had a glomerular width in test [2] of 0.753 ± 0.068. Moreover, the “fraction of imaged embryos annotated as normal kidney” value (“fraction of imaged embryos annotated” below) in test [3] worked out at 0.25. In addition, in test [4], the “pronephric angle neck segment” value worked out at 1.21 ± 0.018.
`O=P(O)(O)C(O)(Cn1ccnc1)P(=O)(O)O` [Zoledronic acid hydrate] gave a glomerular separation in test [1] of 1.2 ± 0.37. In test [2], this molecule yielded a glomerular width of 1.04 ± 0.015. Moreover, the “fraction of imaged embryos annotated” value in test [3] stood at 1. Besides, the “pronephric angle neck segment” value in test [4] came out at 0.989 ± 0.0085.
In test [1], `CCCCCCNC(=O)n1cc(F)c(=O)[nH]c1=O` [Carmofur] had a glomerular separation of 8.71 ± 3.1. Besides, the glomerular width in test [2] stood at 0.552 ± 0.03. In addition, in test [3], the “fraction of imaged embryos annotated” value is 0. Also, in test [4], the “pronephric angle neck segment” value turned out to be 1.72 ± 0.072.
On the same counts, the results for `Cc1c(NC(C)C)c(=O)n(-c2ccccc2)n1C` [Isopyrin hydrochloride] are 1.1 ± 0.6, 1.04 ± 0.016, 0.917 and 0.974 ± 0.022.
On the same counts, the results for `CCn1cc(C(=O)O)c(=O)c2cnc(N3CCNCC3)nc21` [Pipemidic acid] are 0.919 ± 0.32, 1.05 ± 0.013, 0.75 and 0.9737 ± 0.0064.
For `NCCNCCNCCNCCN` [Tetraethylenepentamine pentahydrochloride], in that order: 0.956 ± 0.33, 1.08 ± 0.041, 0.75 and 1.02 ± 0.049.
With `CCCCCNC(=N)N/N=C/c1c[nH]c2ccc(OC)cc12` [Tegaserod maleate], in test [1], the glomerular separation is 1.26 ± 0.31. In addition, in test [2], the glomerular width stood at 0.997 ± 0.032. Besides, the “fraction of imaged embryos annotated” value in test [3] came out at 0.7. Further, the “pronephric angle neck segment” value in test [4] was 0.963 ± 0.048.
`O=C(N/N=C/c1ccc([N+](=O)[O-])o1)c1ccc(O)cc1` [Nifuroxazide] displayed a glomerular separation in test [1] of 0.916 ± 0.47. The glomerular width in test [2] was 1.02 ± 0.041. The “fraction of imaged embryos annotated” value in test [3] worked out at 0.833. The “pronephric angle neck segment” value in test [4] came to 0.964 ± 0.028.
On the same counts, the results for `COC(=O)C1=C(C)NC(C)=C(C(=O)OC(C)C)C1c1cccc2nonc12` (stereo not given) [Isradipine] are 4.38 ± 1.4, 0.666 ± 0.037, 0 and 1.007 ± 0.0069.
`CCOC(=O)OC(C)OC1=C(C(=O)Nc2ccccn2)N(C)S(=O)(=O)c2ccccc21` (stereo not given) [Ampiroxicam]: the glomerular separation in test [1] was determined as 0.796 ± 0.29. Further, the glomerular width in test [2] came to 1.1 ± 0.027. The “fraction of imaged embryos annotated” value in test [3] is 1. Besides, the “pronephric angle neck segment” value in test [4] was found to be 0.963 ± 0.018.
For `C[C@@H]1CCC[C@H](C)N1NC(=O)c1ccc(Cl)c(S(N)(=O)=O)c1` [Clopamide], in that order: 0.881 ± 0.2, 1.01 ± 0.02, 0.917 and 0.98 ± 0.051.
On to `CN(C)CCOC(=O)COc1ccc(Cl)cc1` [Meclofenoxate hydrochloride], for which the glomerular separation in test [1] turned out to be 1.19 ± 0.36. The molecule further showed a glomerular width in test [2] of 1.02 ± 0.049. Besides, the “fraction of imaged embryos annotated” value in test [3] came out at 0.667. In test [4], the “pronephric angle neck segment” value is 1.05 ± 0.057.
Molecule `O=C(O[C@@H]1C[C@@H]2C[C@H]3C[C@H](C1)N2CC3=O)c1c[nH]c2ccccc12` [Dolasetron mesilate] came in with a glomerular separation in test [1] of 0.787 ± 0.28. In test [2], the glomerular width came out at 1.01 ± 0.018. Moreover, the “fraction of imaged embryos annotated” value in test [3] turned out to be 0.75. Besides, the “pronephric angle neck segment” value in test [4] is 0.946 ± 0.035.
On the same counts, the results for `Cn1c(=O)c2c(ncn2CC(=O)O)n(C)c1=O` [Acefylline] are 1.12 ± 0.41, 1 ± 0.029, 0.917 and 1.02 ± 0.035.
For `NS(=O)(=O)c1cc(Cl)c(Cl)c(S(N)(=O)=O)c1` [Dichlorphenamide], in that order: 0.91 ± 0.4, 1.15 ± 0.06, 0.727 and 0.941 ± 0.041.
In test [1], `CC1COc2c(N3CCN(C)CC3)c(F)cc3c(=O)c(C(=O)O)cn1c23` (stereo not given) [Ofloxacin] came in with a glomerular separation of 1.32 ± 0.67. Besides, the glomerular width in test [2] stood at 1.043 ± 0.0041. Also, in test [3], the “fraction of imaged embryos annotated” value is 0.833. Besides, the “pronephric angle neck segment” value in test [4] is 1.06 ± 0.038.
`CCCCNc1c(C(=O)OCC)c(C)nc2c1cnn2CC` [Tracazolate hydrochloride]: in test [1], the glomerular separation was 1.18 ± 0.63. The glomerular width in test [2] amounted to 0.929 ± 0.072. Besides, the “fraction of imaged embryos annotated” value in test [3] came out at 0.917. The “pronephric angle neck segment” value in test [4] is 1.06 ± 0.015.
For the molecule `CC(C)C(=O)OCC(=O)[C@@]12O[C@H](C3CCCCC3)O[C@@H]1C[C@H]1[C@@H]3CCC4=CC(=O)C=C[C@]4(C)[C@H]3[C@@H](O)C[C@@]12C` [Ciclesonide], in test [1], the glomerular separation turned out to be 1.7 ± 0.91. The glomerular width in test [2] was found to be 0.937 ± 0.0044. Also, the “fraction of imaged embryos annotated” value in test [3] was 0.333. Further, the “pronephric angle neck segment” value in test [4] came out at 1.06 ± 0.066.
`CCN(CC)CCN[C@@H](C(=O)OCCC(C)C)c1ccccc1` [Camylofine chlorhydrate] gave a glomerular separation in test [1] of 0.973 ± 0.34. In addition, the glomerular width in test [2] worked out at 1.02 ± 0.018. For the same molecule, in test [3], the “fraction of imaged embryos annotated” value was 0.75. The “pronephric angle neck segment” value in test [4] was 0.977 ± 0.015.
For `C[C@@H]1[C@H](O)[C@@H](C)/C=C/C=C/C=C/C=C/C=C/C=C/C=C/[C@H](O[C@@H]2O[C@H](C)[C@@H](O)[C@H](N)[C@@H]2O)C[C@@H]2O[C@](O)(C[C@@H](O)C[C@@H](O)[C@H](O)CC[C@@H](O)C[C@@H](O)CC(=O)O[C@H]1C)C[C@H](O)[C@H]2C(=O)O` [Amphotericin B], in that order: 3.69 ± 2.9, 0.907 ± 0.13, 0 and 1.59 ± 0.016.
For `Cc1nccn1CC1CCc2c(c3ccccc3n2C)C1=O` (stereo not given) [Ondansetron Hydrochloride], in that order: 1.05 ± 0.35, 1.011 ± 0.01, 0.833 and 0.96132 ± 0.00094.
For `NC[C@H]1O[C@H](O[C@H]2[C@H](O)[C@@H](O[C@H]3O[C@H](CO)[C@@H](O)[C@H](N)[C@H]3O)[C@H](N)C[C@@H]2N)[C@H](N)C[C@@H]1O` [Tobramycin], in that order: 1.49 ± 0.73, 0.94 ± 0.056, 0.583 and 1.01 ± 0.011.
In turn, `COC(=O)C1=C(C)NC(C)=C(C(=O)OCCN(C)Cc2ccccc2)C1c1cccc([N+](=O)[O-])c1` (stereo not given) [Nicardipine hydrochloride] yielded a glomerular separation in test [1] of 1.13 ± 0.73. The glomerular width in test [2] worked out at 1 ± 0.027. Further, in test [3], the “fraction of imaged embryos annotated” value worked out at 0.909. Also, the “pronephric angle neck segment” value in test [4] worked out at 1.01 ± 0.036.
For `O=C(C1CCCCC1)N1CC(=O)N2CCc3ccccc3C2C1` (stereo not given) [Praziquantel], in that order: 1.18 ± 0.28, 1 ± 0.052, 0.545 and 1.02 ± 0.057.
On the same counts, the results for `Cc1ccc(S(=O)(=O)NC(=O)NN2CC3CCCC3C2)cc1` (stereo not given) [Gliclazide] are 0.87 ± 0.46, 1.05 ± 0.021, 0.917 and 0.982 ± 0.011.
